Experimental data reported in PubChem BioAssay AID1159554 (Broad Institute, 2015).
Where “and” joins values, the source holds several entries; their conditions need not be identical. Equal values may be shown once. Screen size: about 94,000 compounds; about 2,100 (2.2%) were called active. Rule as the data show it: active = activity change below about -80%; inconclusive = no clear call, values can overlap the other calls; inactive = above that. This excerpt belongs to a sample that is enriched for actives. Some structures have more than one record in an assay (separate samples or runs), and their calls can disagree.

Assay: Dd2 malaria parasite growth inhibition – SYBR Green fluorescence, single dose replicates, primary screen (AID 1159554)
Conditions: P. falciparum Dd2 growth, 72 h, at 10 µM, stronger effect = lower value

| Compound | activity change |
| --- | --- |
| CCCNC(=O)[C@@H]1[C@@H](CO)[C@@H]2Cn3c(ccc(-c4ccccc4F)c3=O)[C@H]1N2CC1CC1 | 4.78% (inactive) |
| CC=Cc1ccc2n(c1=O)C[C@@H]1[C@@H](CO)[C@H](C(=O)NCC)[C@H]2N1CCC(F)(F)F (mixture of isomers) | 0.676% (inactive) |
| O=C(Nc1cc(F)ccc1F)N1CC(=O)N2[C@H](CO)[C@@H](c3ccc(-c4cccnc4)cc3)[C@@H]2C1 | -15.2% (inactive) |
| O=C(c1ccccn1)N1CC(=O)N2[C@H](CO)[C@H](c3ccc(C#CCc4ccccc4)cc3)[C@H]2C1 | -46.8% (inactive) |
| C[C@@H]1CCCCO[C@H](CN(C)S(=O)(=O)c2cccs2)[C@@H](C)CN([C@@H](C)CO)C(=O)c2cc(NC(=O)NC3CCCCC3)ccc2O1 | -76% (inactive) |
| COc1ccc2c3c(n(C)c2c1)[C@@H](CO)N(CC1CC1)CC31CN(C(=O)c2cccc(F)c2)C1 | -33.2% (inactive) |
| CCC(=O)Nc1ccc2c(c1)C(=O)N(C)C[C@@H](OC)[C@@H](C)CN(Cc1ccccc1F)[C@H](C)CO2 | -23.2% (inactive) |
| COc1cccc(S(=O)(=O)N[C@H]2C=C[C@@H](CC(=O)NCc3ccccc3)O[C@@H]2CO)c1 | 18.4% (inactive) |
| O=S(=O)(NC[C@H]1[C@@H](c2ccccc2)[C@@H](CO)N1CC1CC1)c1ccccc1 | 10.7% (inactive) |
| COC(=O)C[C@H]1CC[C@@H]2[C@@H](COc3ccc(NC(=O)Nc4ccc(Cl)cc4)cc3C(=O)N2C)O1 | 9.95% (inactive) |
| C[C@@H]1CN([C@@H](C)CO)C(=O)c2cc(NS(=O)(=O)c3cccs3)ccc2O[C@@H](C)CCCCO[C@@H]1CN(C)C(=O)NC1CCCCC1 | -14% (inactive) |
| c1ccc(-c2ccc(C3[C@@H]4CN(Cc5cccnc5)C[C@H]3N4)cc2)cc1 (some centres undefined) | -91.7% (active) and -72.1% (inactive) |
| CCCN(C)C[C@@H]1Oc2cc(-c3cccc(C#N)c3)ccc2S(=O)(=O)N([C@@H](C)CO)C[C@@H]1C | -82.2% (active) |
| C[C@H](CO)N1C[C@H](C)[C@H](CN(C)CC2CCCCC2)Oc2ccc(NC(=O)CCCCCC(=O)Nc3ccccc3N)cc2CC1=O | -32.3% (inactive) |
| N#Cc1cccc(-c2ccc(C3[C@H]4CNC[C@@H]3N4S(=O)(=O)c3ccc(-c4ccccc4)cc3)cc2)c1 (some centres undefined) | 14.1% (inactive) and -40.8% (inactive) |
| COc1ccc(C#Cc2ccc([C@H]3[C@@H](CO)N4CCCCN(C(=O)Nc5ccccc5)C[C@H]34)cc2)cc1 | -69.3% (inactive) |
| C[C@H](CO)N1C[C@H](C)[C@H](CN(C)Cc2ccc(Oc3ccccc3)cc2)Oc2c(NC(=O)CCCCCC(=O)Nc3ccccc3N)cccc2C1=O | -92.5% (active) |
| COc1cccc(C#Cc2cnc3c(c2)C(=O)N([C@@H](C)CO)C[C@H](C)[C@@H](CN(C)C(C)=O)O3)c1 | -15.1% (inactive) |
| CCS(=O)(=O)N1CC2(CN(C(=O)c3ccc(F)cc3)[C@H](CO)c3c2c2ccc(OC)cc2n3C)C1 | -2.54% (inactive) |
| CCCNC(=O)N(C)C[C@H]1Oc2cc(-c3ccncc3)ccc2S(=O)(=O)N([C@H](C)CO)C[C@H]1C | 70.9% (inactive) |

| Compound | activity change |
| --- | --- |
| C[C@@H]1CN([C@@H](C)CO)C(=O)c2cc(NC(=O)Nc3cccc4ccccc34)ccc2O[C@@H](C)CCCCO[C@@H]1CN(C)S(=O)(=O)c1ccc(Cl)cc1 | -85.2% (active) |
| O=C1CN(S(=O)(=O)c2ccccc2)C[C@H]2[C@H](c3ccc(C4=CCCC4)cc3)[C@@H](CO)N12 | 5.25% (inactive) |
| COc1ccc2c3c(n(C)c2c1)[C@@H](CO)N(C(C)=O)CC31CCN(Cc2nccs2)CC1 | -11.3% (inactive) |
| CCCC(=O)N1CCC2(CC1)CN(C(=O)C1CCCCC1)[C@@H](CO)c1[nH]c3cc(OC)ccc3c12 | -78% (inactive) |
| CO[C@H]1CN(C)C(=O)c2cc(NC(=O)c3nc4ccccc4s3)ccc2OC[C@H](C)N(Cc2cccnc2)C[C@@H]1C | -15.4% (inactive) |
| CCCN(C)C[C@@H]1OCCCC[C@H](C)Oc2ccc(NS(=O)(=O)c3ccc(C)cc3)cc2C(=O)N([C@H](C)CO)C[C@@H]1C | -87.8% (active) |
| Cc1ccccc1S(=O)(=O)NCC[C@@H]1CC[C@H](NC(=O)C2CCCCC2)[C@@H](CO)O1 | 7.15% (inactive) |
| CCCNC(=O)N1[C@H](CO)[C@H](c2ccccc2)[C@H]1CNC(=O)C1CCCCC1 | 6.57% (inactive) |
| Cc1noc(C)c1S(=O)(=O)Nc1ccc2c(c1)C(=O)N([C@@H](C)CO)C[C@@H](C)[C@@H](CN(C)S(=O)(=O)c1ccccc1)OCCCC[C@H](C)O2 | -22.9% (inactive) |
| CCCNC(=O)NC[C@H]1[C@H](c2ccc(C3=CCCCC3)cc2)[C@H](CO)N1C(C)=O | -9.89% (inactive) |
| C[C@H]1CCCCO[C@@H](CN(C)C(=O)Nc2ccccc2)[C@@H](C)CN([C@@H](C)CO)C(=O)c2cc(NC(=O)Nc3ccc(F)cc3)ccc2O1 | -17.9% (inactive) |
| CCC(=O)N1CCC2(CC1)CN(Cc1ccc(Cl)cc1)[C@@H](CO)c1[nH]c3cc(OC)ccc3c12 | -90.6% (active) |
| O=C(c1ccc(F)cc1)N1CC2(C1)[C@H](c1ccccc1)[C@@H](CO)N2Cc1ccccn1 | -24.5% (inactive) |
| C[C@@H]1CN([C@H](C)CO)C(=O)c2cc(NC(=O)Nc3ccc(F)cc3)ccc2O[C@@H](C)CCCCO[C@@H]1CN(C)CC1CCCCC1 | -82.5% (active) |
| O=C(Nc1ccc(F)cc1)N[C@H]1C=C[C@@H](CC(=O)N2CCOCC2)O[C@H]1CO | -16.7% (inactive) |
| CCS(=O)(=O)N1CC2(CN(Cc3cc(F)ccc3F)[C@@H](CO)c3c2c2ccc(OC)cc2n3C)C1 | -72.9% (inactive) |
| C[C@@H]1CN([C@@H](C)CO)C(=O)c2cccc(NC(=O)CCCCCC(=O)Nc3ccccc3N)c2O[C@H]1CN(C)C(=O)Nc1cccc2ccccc12 | -86.4% (active) |
| C[C@H](O)C#Cc1ccc2c(c1)O[C@H](CN(C)C(=O)C1CC1)[C@@H](C)CN([C@H](C)CO)S2(=O)=O | 46.3% (inactive) |
| COc1ccc(NC(=O)Nc2cccc3c2O[C@@H](CN(C)C(=O)NC(C)C)[C@H](C)CN([C@H](C)CO)C3=O)cc1 | -26.3% (inactive) |
